Experimental data taken from PubChem BioAssay.
For some of these results: Potency and affinity values are given separately. Calls of active or inactive are those of the source. Where a call stands in place of a potency, no number is given. Unless noted, no rule for the calls is given here.

How the values were obtained:
[1] = antimalarial activity against Dd2 strain (AID 2302;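 active = growth inhibition above 50% at the single 2 µM test dose, taken to imply half-maximal potency below 2 µM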); conditions: P. falciparum Dd2 in RBCs, LDH growth readout, 72 h; at 2 µM; stronger effect = higher value
[2] = HepG2 cytotoxicity, primary screen, cytotoxicity control for P. falciparum antimalarial project, cell-based, ATP luminescence (AID 2303;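 active = inhibition above 50%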); conditions: HepG2 viability, 24-48 h, at 10 µM, stronger effect = higher value
[3] = molecular target: L-lactate dehydrogenase (Plasmodium falciparum (isolate CDC / Honduras)) (UniProt Q27743); test: PfLDH activity inhibition – cell lysate, 3D7 strain, counter-screen for P. falciparum growth inhibition project (AID 2304); conditions: P. falciparum 3D7 crude extract, LDH APAD/NBT absorbance; at 2 µM; stronger effect = higher value
Sequence of L-lactate dehydrogenase (Plasmodium falciparum (isolate CDC / Honduras)) (Q27743 whole entry, looked up): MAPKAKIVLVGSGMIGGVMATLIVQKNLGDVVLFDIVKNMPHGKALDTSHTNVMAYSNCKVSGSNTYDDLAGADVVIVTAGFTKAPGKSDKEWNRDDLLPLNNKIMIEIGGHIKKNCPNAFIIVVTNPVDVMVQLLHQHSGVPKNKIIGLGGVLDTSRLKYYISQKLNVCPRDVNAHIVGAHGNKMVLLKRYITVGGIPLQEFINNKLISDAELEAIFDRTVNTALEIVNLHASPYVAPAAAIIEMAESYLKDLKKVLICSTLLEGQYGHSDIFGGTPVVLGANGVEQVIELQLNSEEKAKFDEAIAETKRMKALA

[4] = inhibition of 3D7 malaria parasite growth – strain 3D7 (AID 2306); conditions: P. falciparum 3D7 erythrocytic growth, LDH absorbance, 72 h; at 2 µM; stronger effect = higher value
[5] = molecular target: Calcium-dependent protein kinase 1 (Plasmodium falciparum (isolate 3D7)) (UniProt P62344); test: PfCDPK1 kinase inhibitors, biochemical, TCAMS library (AID 1159585; cut-off not given, nearly all actives have IC50 up to about 0.98 µM;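 also: inhibitors leave more ATP so luminescence rises with inhibition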); conditions: recombinant PfCDPK1, Kinase-Glo ATP depletion luminescence
Sequence of Calcium-dependent protein kinase 1 (Plasmodium falciparum (isolate 3D7)) (P62344 whole entry, looked up): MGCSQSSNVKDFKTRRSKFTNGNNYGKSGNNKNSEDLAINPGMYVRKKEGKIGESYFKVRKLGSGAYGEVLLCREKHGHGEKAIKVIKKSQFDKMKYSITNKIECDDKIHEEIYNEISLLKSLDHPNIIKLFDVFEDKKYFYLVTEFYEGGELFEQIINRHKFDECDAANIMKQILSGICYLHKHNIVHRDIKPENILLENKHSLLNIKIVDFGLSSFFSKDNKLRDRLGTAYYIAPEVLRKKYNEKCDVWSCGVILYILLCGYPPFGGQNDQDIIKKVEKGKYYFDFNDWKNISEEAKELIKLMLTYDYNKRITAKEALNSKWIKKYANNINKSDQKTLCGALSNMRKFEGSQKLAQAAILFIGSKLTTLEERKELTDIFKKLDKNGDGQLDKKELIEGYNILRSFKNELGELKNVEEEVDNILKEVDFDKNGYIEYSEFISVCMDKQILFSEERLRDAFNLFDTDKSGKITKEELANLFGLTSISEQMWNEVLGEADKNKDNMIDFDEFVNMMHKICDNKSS

[6] = molecular target: Plasmodium falciparum protein kinase 6 (PK6, PF3D7_1337100) (UniProt Q8IDW1); test: PfPK6 kinase inhibitors, biochemical, TCAMS library (AID 1159586); conditions: recombinant PfPK6, Kinase-Glo ATP depletion luminescence
Sequence of Plasmodium falciparum protein kinase 6 (PK6, PF3D7_1337100) (Q8IDW1 1-305): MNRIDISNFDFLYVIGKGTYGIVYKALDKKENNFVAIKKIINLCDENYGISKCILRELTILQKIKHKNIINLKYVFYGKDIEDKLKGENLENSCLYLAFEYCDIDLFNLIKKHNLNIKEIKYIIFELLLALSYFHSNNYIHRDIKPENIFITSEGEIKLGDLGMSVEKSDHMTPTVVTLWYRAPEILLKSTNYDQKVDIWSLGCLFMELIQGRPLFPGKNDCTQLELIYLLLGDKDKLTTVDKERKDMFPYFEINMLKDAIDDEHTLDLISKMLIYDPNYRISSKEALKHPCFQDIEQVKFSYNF

[7] = molecular target: Protein kinase 7 (PK7), Plasmodium falciparum 3D7 (PF3D7_0213400) (UniProt Q7YTF7); test: inhibition of Plasmodium PK7 catalytic activity – biochemical, TCAMS antimalarial set, Kinase-Glo luminescence (AID 1159587); conditions: recombinant PfPK7, Kinase-Glo ATP depletion luminescence
Sequence of Protein kinase 7 (PK7), Plasmodium falciparum 3D7 (PF3D7_0213400) (Q7YTF7 1-343): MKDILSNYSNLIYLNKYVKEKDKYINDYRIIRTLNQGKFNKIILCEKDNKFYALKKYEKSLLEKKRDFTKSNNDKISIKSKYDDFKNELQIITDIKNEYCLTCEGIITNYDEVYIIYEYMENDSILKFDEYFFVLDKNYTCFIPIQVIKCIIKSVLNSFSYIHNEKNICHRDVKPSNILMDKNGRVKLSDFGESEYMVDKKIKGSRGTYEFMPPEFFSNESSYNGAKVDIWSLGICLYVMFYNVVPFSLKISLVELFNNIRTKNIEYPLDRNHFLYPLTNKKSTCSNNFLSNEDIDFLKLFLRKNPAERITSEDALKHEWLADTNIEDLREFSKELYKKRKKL

[8] = molecular target: Calcium-dependent protein kinase 4 (Plasmodium falciparum (isolate 3D7)) (UniProt Q8IBS5); test: PfCDPK4 kinase inhibitors, biochemical, TCAMS library (AID 1159588; cut-off not given, nearly all actives have IC50 up to about 0.91 µM); conditions: recombinant PfCDPK4, Kinase-Glo ATP depletion luminescence
Sequence of Calcium-dependent protein kinase 4 (Plasmodium falciparum (isolate 3D7)) (Q8IBS5 whole entry, looked up): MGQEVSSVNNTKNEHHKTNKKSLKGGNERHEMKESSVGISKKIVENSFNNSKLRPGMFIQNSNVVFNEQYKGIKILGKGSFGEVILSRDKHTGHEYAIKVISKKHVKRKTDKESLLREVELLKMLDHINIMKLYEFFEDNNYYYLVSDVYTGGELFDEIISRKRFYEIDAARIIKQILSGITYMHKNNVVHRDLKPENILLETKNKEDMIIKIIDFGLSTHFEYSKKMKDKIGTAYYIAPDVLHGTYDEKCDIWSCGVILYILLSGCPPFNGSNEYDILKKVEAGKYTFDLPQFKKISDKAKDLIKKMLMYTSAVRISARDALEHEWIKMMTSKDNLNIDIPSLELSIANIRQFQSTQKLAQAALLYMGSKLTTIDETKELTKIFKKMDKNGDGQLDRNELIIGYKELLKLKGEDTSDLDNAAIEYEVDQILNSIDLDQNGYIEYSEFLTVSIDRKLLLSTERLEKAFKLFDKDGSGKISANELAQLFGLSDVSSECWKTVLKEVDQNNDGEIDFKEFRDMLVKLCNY

Compound | growth inhibition [1] | inhibition [2] | inhibition [3] | growth inhibition [4] | outcome [5] | outcome [6] | outcome [7] | outcome [8]
O=S(=O)(NCCN1CCCC1)c1ccc(-c2cccc(CNCCc3cccs3)c2)s1 | 44% (inactive) | 39% (inactive) | -2% (inactive) | 99% (active) | inactive | inactive | inactive | inactive
O=C(NCC1COc2ccccc2O1)c1cnc2c(c1)nc(-c1cnc(-c3ccccc3)[nH]1)n2CCSCc1c(F)cccc1Cl (stereo not given) | 10% (inactive) | 6% (inactive) | 4% (inactive) | 95% (active) | inactive | inactive | inactive | inactive
COc1ccc(CON2C(N)=NC(N)=NC2(C)C)cc1OC | 97% (active) | 68% (active) | 1% (inactive) | 96% (active) | inactive | inactive | inactive | inactive
COc1ccc2cc(-c3nc(-c4c(Cl)cccc4Cl)[nH]c3-c3ccnc(NCCCN4CCCCC4C)c3)ccc2c1 (stereo not given) | 86% (active) | 19% (inactive) | -1% (inactive) | 94% (active) | inactive | inactive | inactive | inactive
O=C(Nc1cccc(CN2CCCN(Cc3cccc(Cl)c3)CC2)c1)c1ccc(Cl)c(Cl)c1 | 17% (inactive) | 18% (inactive) | -1% (inactive) | 89% (active) | inactive | inactive | inactive | inactive
O=C(Nc1cccc(CN2CCCN(Cc3ccc(F)cc3)CC2)c1)c1cc2ccccc2s1 | 36% (inactive) | 29% (inactive) | -9% (inactive) | 91% (active) | inactive | inactive | inactive | inactive
c1ccc2c(NCCc3cnc[nH]3)c3ccccc3nc2c1 | -1% (inactive) | 20% (inactive) | 6% (inactive) | 91% (active) | inactive | inactive | inactive | inactive
CNCCNCc1cccc(-c2ccc(-c3nc4ccc(C(F)(F)F)cc4[nH]3)s2)c1 | 85% (active) | 31% (inactive) | 4% (inactive) | 98% (active) | inactive | inactive | inactive | inactive
CN(C)c1ccc(CN2CCCCC(NC(=O)c3cc(-c4ccccc4Cl)cs3)C2)cc1 (stereo not given) | 14% (inactive) | 10% (inactive) | -3% (inactive) | 91% (active) | inactive | inactive | inactive | inactive
COc1cccc2c(Oc3ccccc3C)ccnc12 | 45% (inactive) | -7% (inactive) | 4% (inactive) | 85% (active) | inactive | inactive | inactive | inactive
COc1ccccc1CNc1ccnc(NCCc2cccc(C(F)(F)F)c2)n1 | 68% (active) | 39% (inactive) | -4% (inactive) | 93% (active) | inactive | inactive | inactive | inactive
NC(N)=Nc1nc(-c2cccc(NC(=O)C(F)(F)F)c2)cs1 | 24% (inactive) | -4% (inactive) | -2% (inactive) | 94% (active) | inactive | inactive | inactive | inactive
Nc1c(I)cc(C(=O)Nc2ccc3nc4c(c(N)c3c2)CCCC4)cc1I | 99% (active) | 40% (inactive) | 2% (inactive) | 100% (active) | inactive | inactive | inactive | inactive
Cc1cc(NCCCOc2ccc(Cl)cc2)nc(NCc2ccccc2)n1 | 20% (inactive) | 45% (inactive) | 0% (inactive) | 95% (active) | inactive | inactive | inactive | inactive
O=C(Nc1cccc(C2=NCCCN2)c1)Nc1cccc(C2=NCCCN2)c1 | 70% (active) | 5% (inactive) | -6% (inactive) | 81% (active) | inactive | inactive | inactive | inactive
O=C(N[C@H]1CCN(CCc2ccc(O[C@H]3CCNC3)cc2)C1)c1ccc(Cl)c(Cl)c1 | 5% (inactive) | 18% (inactive) | -3% (inactive) | 96% (active) | inactive | inactive | inactive | inactive
CNC(=O)CSc1nnc(-c2ccc(C)cc2)c(-c2ccc(C)cc2)n1 | 49% (inactive) | 2% (inactive) | -3% (inactive) | 94% (active) | inactive | inactive | inactive | inactive
CC(=O)Nc1nc(C(=O)Nc2ccc(-c3cccc(-c4nc5ccccc5[nH]4)c3)cc2)cs1 | 83% (active) | 68% (active) | -10% (inactive) | 99% (active) | inactive | inactive | inactive | inactive
CCCCc1cc(NCc2ccncc2)nc(Nc2ccc(C)cc2)n1 | 59% (active) | 7% (inactive) | -4% (inactive) | 101% (active) | inactive | inactive | inactive | inactive
CCCNCc1ccc(-c2ccc(CN(Cc3cccs3)C(=O)C3CCN(C)CC3)cc2)nc1 | 35% (inactive) | 10% (inactive) | -3% (inactive) | 99% (active) | inactive | inactive | inactive | inactive
